A selection: hits, their analogues and other compounds. The true share with any hit is near 2.8%.
LMP1 NFkB inh: EBV LMP1-driven NF-kappaB luciferase reporter inhibitors, primary screen, cell-based, luminescence, single point | LMP1-induced NF-kappaB luciferase reporter cells | inhibition, % at 12.5 µM | 350,000 tested, 0.69% active | AID 504558, 2011; in the data active means inhibition above about 41%; inconclusive means no clear call, values can overlap the other calls;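 further: 0% = neutral control wells and 100% = reference inhibitor control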
Shn3 3UTR inh: reduction of Shn3 3'UTR firefly luciferase signal, primary screen, Schnurri-3 inhibitor project, cell-based, Clone20 osteoblasts, set 2 | Clone20 osteoblast Shn3 3'UTR firefly luciferase, 24 h | 360,000 tested, 0.52% active | inhibition, % at 12.5 µM;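 active means mean inhibition of at least 75% with every replicate also reaching 75%; inconclusive means mean inhibition at least 75% but some replicate below; inactive means mean inhibition below 75%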;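 further: 0% = median of neutral control wells and 100% = pilot-screen positive control compound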
PAX8 reporter: inhibitors of PAX8-driven TPO luciferase reporter, primary screen, RMG-I cells, single concentration; SteadyGlo, 24 h; inhibition, % at 12.6 µM; 360,000 tested, 1.2% active; AID 652154, 2013;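 active means mean replicate inhibition at least 60% with every replicate also reaching 60%; inconclusive means only one of the two criteria is met; inactive means mean below 60% and not all replicates reaching 60%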;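 further: luciferase light reporting Pax8 driven TPO promoter activity; plate controls were median of neutral control wells for no effect and mitoxantrone controls for full effect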
HIV Env fusion: inhibitors of HIV-1 Env-driven cell-cell fusion, primary screen, HeLa-JRFL effector, CEM21 target cells, luciferase; inhibition, % at 12.3 µM; 360,000 tested, 1.1% active; AID 651610, 2012;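 active means mean replicate inhibition score of at least 50 and every replicate individually at or above 50; inconclusive means only one of the two criteria met; inactive means mean below 50 and not all replicates reaching 50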;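 further: 0% = plate neutral controls and 100% = maraviroc near 300 nM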
N-glyco inh: increase of ERlucT glycosylation luciferase signal, primary screen, N-linked glycosylation inhibitor project, D54 ERlucT cells, luminescence, set 2; reporter increase, % at 12.5 µM; 360,000 tested, 0.23% active; D54 ERlucT glycosylation luciferase reporter, 24 h; percent of 100 nM tunicamycin response;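 active means mean luciferase reporter signal, scaled so untreated is 0 and the glycosylation-blocking control 100, at or above a set limit in every replicate; inconclusive means mean reaches the limit but not every replicate does; inactive means mean below the limit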;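 further: luciferase carries N-glycosylation sites so blocking glycosylation raises the light; 0% = median of neutral control wells and 100% = median of 100 nM tunicamycin wells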
NSD2 HMT inh: NSD2 histone methyltransferase inhibitors, primary screen, biochemical, AlphaScreen, single concentration, set 2; NSD2 peptide methylation, 120 min; inhibition, % at 12.5 µM; 310,000 tested, 0.54% active; Histone-lysine N-methyltransferase NSD2 (Homo sapiens), O96028; in the data active means inhibition above about 50%
* hit, by the source's call; i = inactive; ? = inconclusive; nt = not tested or not shown; [ ] = another dose, or the depositor's remark.

SMILES | LMP1 NFkB inh | Shn3 3UTR inh | PAX8 reporter | HIV Env fusion | N-glyco inh | NSD2 HMT inh
CO[C@H]1CN(C)C(=O)c2cc(NS(=O)(=O)Cc3ccccc3)ccc2OC[C@H](C)NC[C@@H]1C | nt | nt | 2 | -9[16.7 µM] | nt | nt
Cc1ccc(S(=O)(=O)Nc2ccc3c(c2)C(=O)N([C@@H](C)CO)C[C@@H](C)[C@@H](CN(C)C(=O)Nc2ccc(F)cc2)OCCCC[C@@H](C)O3)cc1 | nt | nt | -4 | -38[16.7 µM] | nt | nt
CCCNC(=O)N1[C@H](CO)[C@@H](c2ccccc2)C12CN(CCC(F)(F)F)C2 | nt | nt | -5 | nt | nt | nt
Cc1cccc2c(CC(=O)Nc3ccccc3)noc12 | -1 | -8 | 64* | 13 | 1 | -3
C[C@@H]1CN([C@@H](C)CO)C(=O)Cc2cc(NC(=O)Cc3ccccc3)ccc2O[C@H]1CN(C)Cc1ccc(C(F)(F)F)cc1 | nt | nt | 70* | 15[16.7 µM] | nt | nt
Cc1ccc(N/N=C/c2ccc3c(c2)OCCO3)cc1Cl | -73 | -85 | -77 | -157 | -8 | -1
O=C(NC(Cc1c[nH]c2ccccc12)C(=O)Nc1ccc(F)c([N+](=O)[O-])c1)c1cccs1 (stereo not given) | 50* | 15 | 26 | 15 | -14 | -2
C[C@@]12C(=O)Nc3cc(F)c(F)cc3C(=O)N1[C@H]1c3ccccc3OC[C@@H]1[C@@H]2c1ccccc1 | -3 | 26 | 16 | -21 | ? | nt
Cc1ccc(-c2ccc3c(c2)O[C@@H](CN(C)C(=O)CN(C)C)[C@@H](C)CN([C@@H](C)CO)S3(=O)=O)cc1 | nt | nt | nt | -22[16.7 µM] | nt | nt
C[C@@H]1CN([C@H](C)CO)C(=O)c2cc(NS(=O)(=O)c3cccs3)ccc2O[C@H]1CN(C)C | nt | nt | 2 | nt | nt | nt
CCOc1cc(/C=C/c2cccc[n+]2C)ccc1OCC(=O)Nc1ccc(C)cc1 | -1 | 2 | 74* | 2 | 4 | 12
C[C@H]1CN([C@@H](C)CO)C(=O)c2cc(-c3cccc(F)c3)cnc2O[C@@H]1CN(C)Cc1cccc(F)c1 | nt | nt | nt | 20[16.7 µM] | nt | nt
Cc1noc(C)c1NC(=O)N(C)C[C@H]1Oc2ccc(NS(=O)(=O)c3cccs3)cc2CC(=O)N([C@@H](C)CO)C[C@@H]1C | nt | nt | -5 | -8[16.7 µM] | nt | nt
CC(C)CN(C(=O)c1ccc(S(=O)(=O)N2CCCCC2)cc1)C1CCS(=O)(=O)C1 (stereo not given) | -4 | -10 | 0 | 70* | 0 | -7
O=[N+]([O-])c1ccc(NC(c2ccccc2)c2ccc3cccnc3c2O)cc1 (stereo not given) | 57* | 91* | 83* | 62* | -11 | -2
CCCC#Cc1ccc([C@@H]2[C@H](CO)N3C(=O)CN(C(=O)NC4CCCC4)C[C@@H]23)cc1 | nt | nt | 3 | nt | nt | nt
COCC#Cc1ccc2c(c1)O[C@H](CN(C)CC1CCOCC1)[C@H](C)CN([C@H](C)CO)S2(=O)=O | nt | nt | nt | -8[16.7 µM] | nt | nt
O=[N+]([O-])c1cc(C(F)(F)F)cc([N+](=O)[O-])c1NCCNC(=S)Nc1ccc(Cl)c(Cl)c1 | 1 | nt | 29 | 57* | -4 | 4
C[C@@H]1CCCCO[C@@H](CN(C)Cc2ccc3c(c2)OCO3)[C@@H](C)CN([C@H](C)CO)C(=O)c2cc(NC(=O)Nc3ccc(C(F)(F)F)cc3)ccc2O1 | nt | nt | 35 | 5[16.7 µM] | nt | nt
COc1ccc(/C=C2/CSC/C(=C/c3ccc(OC)c(OC)c3)C2=O)cc1OC | 90* | 98* | 38 | i | -20 | 9
O=C(C[C@H]1C=C[C@@H](NC(=O)Nc2ccccc2F)[C@@H](CO)O1)NCc1ccc(Cl)cc1 | nt | nt | 12 | 72*[16.7 µM] | nt | nt
O=c1c(Cl)c(Cl)cnn1-c1ccccc1 | 0 | 2 | 108* | -444 | -12 | 2
CCN1/C(=C/c2ccc3cc(C)ccc3[n+]2CC)Sc2ccc3sccc3c21 | 21 | 93* | nt | nt | -18 | nt
COc1ccc(C(C(=O)NC2CCCC2)n2c(CSCCOc3ccccc3)nc3ccccc32)cc1 (stereo not given) | nt | nt | -10 | 78* | nt | nt
OC1c2cc(Br)ccc2N=C2CCCCCN21 (stereo not given) | nt | -27 | 70* | -10 | 0 | nt
SMILES | LMP1 NFkB inh | Shn3 3UTR inh | PAX8 reporter | HIV Env fusion | N-glyco inh | NSD2 HMT inh
C[C@@H]1CCCCO[C@H](CN(C)C(=O)c2ccncc2)[C@H](C)CN([C@@H](C)CO)C(=O)c2cc(NS(=O)(=O)c3ccccc3)ccc2O1 | nt | nt | -32 | 12[16.7 µM] | nt | nt
COc1ccc([C@@H]2[C@@H]3C(=O)N(C(C)(C)C)C(=O)[C@@H]3[C@]3(C)C(=O)N(c4ccc(C(F)(F)F)cc4)C(=O)N23)cc1 | -2 | -14 | 2 | 66* | 2 | nt
COc1ncnc2c1N[C@@](C)(O)c1c(F)c(F)c(F)c(F)c1S2 | 6 | 8 | nt | nt | 0 | -1
Cc1cc(=O)oc2cc(OCC3CC(c4ccc(Cl)cc4)=NO3)ccc12 (stereo not given) | 4 | 3 | nt | -43 | 0 | 5
Cc1ccc(S(=O)(=O)N(C)C[C@H]2Oc3c(NC(=O)Nc4ccc5c(c4)OCO5)cccc3C(=O)N([C@@H](C)CO)C[C@H]2C)cc1 | nt | nt | 8 | -36[16.7 µM] | nt | nt
CCCC#Cc1ccc2c(c1)O[C@H](CN(C)Cc1ccc3c(c1)OCO3)[C@@H](C)CN([C@H](C)CO)S2(=O)=O | nt | nt | nt | 18[16.7 µM] | nt | nt
C[C@@H]1CN([C@@H](C)CO)S(=O)(=O)c2ccc(-c3ccccc3)cc2O[C@H]1CN(C)S(=O)(=O)c1ccccc1F | nt | nt | 63* | 34[16.7 µM] | nt | nt
COc1ccccc1S(=O)(=O)N[C@H]1CC[C@H](CC(=O)N2CCN(C)CC2)O[C@H]1CO | nt | nt | 2 | 62*[16.7 µM] | nt | nt
CC(C)C[C@H]1CN([C@@H](Cc2ccc(O)cc2)CN2CCC[C@H]2CN2C(=O)C(=O)NC[C@@H]2Cc2ccccc2)C(=O)C(=O)N1CCc1ccccc1 | nt | nt | -13 | 5 | nt | nt
COC(=O)[C@]1(CCS(=O)(=O)c2ccccc2)N=C(c2ccc(OCCCO)cc2)O[C@@H]1c1ccccc1CN=[N+]=[N-] | nt | nt | 95* | 33[16.7 µM] | nt | nt
Cc1noc(C)c1NC(=O)Nc1cccc2c1O[C@H](CN(C)C(=O)Nc1cccc3ccccc13)[C@@H](C)CN([C@H](C)CO)C2=O | nt | nt | 18 | 2[16.7 µM] | nt | nt
COCCNC(=O)C[C@H]1C[C@H]2c3cc(NC(=O)C4CCOCC4)ccc3O[C@H]2[C@H](CO)O1 | nt | nt | -20 | 37[16.7 µM] | nt | nt
Cc1ccc(C)c(-c2cc(C(=O)Nc3cccc(C(=O)O)c3)c3ccccc3n2)c1 | -3 | 7 | 83* | -9 | 1 | 0
O=C(NCc1ccco1)C1CCCN(S(=O)(=O)c2ccc(Br)cc2)C1 (stereo not given) | -4 | 3 | 131* | -10 | -2 | -2
